Here are results for 8 molecules from PubChem BioAssay (NCI).

Among the test systems are DU-145 prostate; K-562 leukemia; MALME-3M melanoma; MDA-MB-231 breast; RXF 393 renal; SF-268 CNS; SF-295 CNS; SF-539 CNS; M14 melanoma; HCT-15 colon; HT29 colon; SNB-75 CNS; SNB-19 CNS; U251 CNS; PC-3 prostate; SK-MEL-5 melanoma; UACC-62 melanoma; LOX IMVI melanoma; SK-MEL-28 melanoma; UACC-257 melanoma.
Common to all, as to assay: NCI-60 one-dose screen, 48 h (100 = growth as untreated, 0 = no growth, -100 = all killed)
Holding throughout (settings): 10 µM unless noted

Structures are written as SMILES. This is part of a sample that, as a whole, favours compounds with a hit. Of some 83,000 tested, about 20% had one in any assay.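 Cell lines were cultured in 96-well plates, exposed to a single compound concentration, and assessed for percent growth 48 hours later.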 Unmarked numbers belong to inactive results. Activity calls are given as the source filed them. The calls were made as follows: active = growth percent below 10; inactive = the rest.

As for `O=C1OC(/C=C/c2ccccc2)=NC/1=C/c1ccccc1[N+](=O)[O-]`, the growth with DU-145 prostate is 105%; with K-562 leukemia, 106%; in the test with MALME-3M melanoma, 96.9%; with MDA-MB-231 breast, 99%; in the test on RXF 393 renal, 116%; in the test on SF-268 CNS it was 99.7%. For the same molecule, the growth with SF-295 CNS was 97.4%; with SF-539 CNS it was 89.8%; with M14 melanoma it was 99.6%; in the test on HCT-15 colon, 97.9%; with HT29 colon, 98.2%; in the test on SNB-75 CNS, 82%. For the same molecule, the growth was 104% in the test with SNB-19 CNS; 100% in the test with U251 CNS; 92.7% in the test on PC-3 prostate; 99.8% with SK-MEL-5 melanoma; 110% in the test on UACC-62 melanoma; 89.1% with LOX IMVI melanoma. Moreover, in the test with SK-MEL-28 melanoma, the growth is 97.3%.
Consider `CCS(=O)(=O)Nc1cccc(Nc2c3cccc(C)c3nc3c(C)cccc23)c1OC`, for which the growth in the test with DU-145 prostate is 2.74% (active); in the test with K-562 leukemia, 8.19% (active); in the test with MALME-3M melanoma, 21.5%; with MDA-MB-231 breast, 59.9%; in the test on RXF 393 renal, 34.6%; in the test on SF-268 CNS, 20.4%. The growth with SF-295 CNS is -7.84% (active); in the test on SF-539 CNS, -41.3% (active); with M14 melanoma it was 17.2%; in the test on HCT-15 colon, 11.1%; with HT29 colon, 11.3%; in the test with SNB-75 CNS it was 21.7%. For the same molecule, the growth is 38.8% in the test with SNB-19 CNS; 7.01% (active) in the test on U251 CNS; 21.4% in the test with PC-3 prostate; 17.4% in the test with SK-MEL-5 melanoma; 45.5% in the test with UACC-62 melanoma; 12.8% in the test on LOX IMVI melanoma. Besides, in the test with SK-MEL-28 melanoma, the growth is 56.9%.
Consider `COc1ccc(/C=C/c2nc(NCCCN(C)C)c3ccccc3n2)cc1`, for which the growth is 96.5% in the test with DU-145 prostate; -75.3% (active) in the test with K-562 leukemia; 25.9% in the test on MALME-3M melanoma; 18.7% in the test with MDA-MB-231 breast; 55% in the test with SF-268 CNS; 65.8% with SF-295 CNS. The growth with SF-539 CNS was 47.5%; in the test on UACC-257 melanoma, 97.3%; in the test with HCT-15 colon, 86.6%; with HT29 colon it was 11.5%; with SNB-75 CNS it was 42.8%; with SNB-19 CNS it was 100%. The growth is -48.4% (active) with U251 CNS; 32.3% with SK-MEL-5 melanoma; 104% in the test on UACC-62 melanoma; -67.1% (active) with LOX IMVI melanoma; 77.5% with SK-MEL-28 melanoma.
Consider `COc1cccc(C2C(C#N)=C(N)Oc3cc4c(cc32)OCO4)c1` (stereo unspecified), for which the growth was 1.58% (active) with DU-145 prostate; 39.8% with MALME-3M melanoma; 30.2% in the test on MDA-MB-231 breast; 2.45% (active) in the test with RXF 393 renal; 29.9% in the test on SF-268 CNS; 7.47% (active) in the test on SF-295 CNS. The growth in the test on SF-539 CNS is 4.53% (active); with UACC-257 melanoma, 57.4%; in the test on M14 melanoma, 0.938% (active); in the test with HCT-15 colon it was 16.4%; with HT29 colon, 8.91% (active); in the test with SNB-75 CNS it was 8.73% (active). For the same molecule, the growth was 39.2% in the test on SNB-19 CNS; 23.4% with U251 CNS; 4.73% (active) with SK-MEL-5 melanoma; 33.6% in the test with UACC-62 melanoma; 23.1% in the test on LOX IMVI melanoma; 43% in the test with SK-MEL-28 melanoma.
In the case of `CCOC(=O)Nc1ccc2nc(N3CCCCCC3)sc2c1`, the growth with DU-145 prostate is 22.4%; in the test on MALME-3M melanoma, 38.9%; in the test with RXF 393 renal it was 14.4%; in the test on SF-268 CNS it was 49%; with SF-295 CNS, 23.5%; with SF-539 CNS, -1.3% (active). Besides, the growth in the test with UACC-257 melanoma was 64.3%; in the test on M14 melanoma it was 19.5%; in the test with HCT-15 colon, 24.7%; with HT29 colon, 6.49% (active); in the test with SNB-75 CNS, -8.82% (active); in the test on SNB-19 CNS, 33.6%. Further, the growth in the test on U251 CNS was 22.8%; in the test with PC-3 prostate, 25%; with SK-MEL-5 melanoma, 11.5%; in the test on UACC-62 melanoma it was 26%; in the test on LOX IMVI melanoma, 44.4%; in the test on SK-MEL-28 melanoma, 42.6%.
Take `C[N+](C)(C)CCCCCCCCCC[N+](C)(C)C`: the growth is 93% in the test with MALME-3M melanoma; 83.6% in the test on MDA-MB-231 breast; 101% with RXF 393 renal; 98.2% in the test with SF-268 CNS; 113% in the test with SF-295 CNS; 119% in the test with SF-539 CNS. Moreover, the growth in the test on UACC-257 melanoma is 107%; in the test with M14 melanoma, 97.1%; in the test on HCT-15 colon, 107%; with SNB-75 CNS, 89.3%; in the test with SNB-19 CNS, 98.7%; in the test with U251 CNS, 91.1%. Besides, the growth is 89.3% in the test with PC-3 prostate; 97.4% in the test on SK-MEL-5 melanoma; 91.7% in the test on UACC-62 melanoma; 84.7% in the test on LOX IMVI melanoma; 104% with SK-MEL-28 melanoma.
On to `COc1ccc(-c2cnnn2-c2nonc2-n2cccc2)cc1`, for which the growth was 9.22% (active) with DU-145 prostate; 47.8% in the test with MALME-3M melanoma; 33.5% with MDA-MB-231 breast; -18.3% (active) in the test with RXF 393 renal; 35.1% in the test on SF-268 CNS; -17.2% (active) in the test with SF-295 CNS. The growth in the test on SF-539 CNS is -13.9% (active); with UACC-257 melanoma it was 65.6%; in the test with M14 melanoma, -2.06% (active); with HCT-15 colon it was 21.4%; in the test with HT29 colon, 8.25% (active); in the test with SNB-75 CNS, -15.9% (active). For the same molecule, the growth is 37.6% in the test with SNB-19 CNS; 22.1% in the test with U251 CNS; 28.8% in the test on PC-3 prostate; 31.9% in the test with SK-MEL-5 melanoma; 24.1% in the test with UACC-62 melanoma; 34.1% in the test on LOX IMVI melanoma. In addition, in the test on SK-MEL-28 melanoma, the growth is 18.4%.
As for `COc1cc(CN(CCC(O)N2CCCC2=O)Cc2ccc3c(c2)OCO3)cc(OC)c1OC` (stereo unspecified), the growth is 108% in the test with DU-145 prostate; 109% in the test with MALME-3M melanoma; 110% with MDA-MB-231 breast; 121% in the test on RXF 393 renal; 106% in the test with SF-268 CNS; 91.5% in the test with SF-295 CNS. Moreover, the growth in the test on SF-539 CNS is 100%; with UACC-257 melanoma, 109%; in the test on M14 melanoma it was 95.8%; with HCT-15 colon it was 97.5%; in the test with HT29 colon, 98.3%; with SNB-75 CNS, 93.7%. The growth in the test on SNB-19 CNS is 99.5%; in the test on U251 CNS it was 102%; in the test with PC-3 prostate, 89.5%; with SK-MEL-5 melanoma it was 111%; in the test with UACC-62 melanoma, 101%; with LOX IMVI melanoma, 94.9%. Besides, the growth in the test on SK-MEL-28 melanoma is 117%.
